The results in this text go back to paper PMC5540273 (PLoS ONE, 2017).

Test systems include PAK3; PAK4; PAK6; PAK7; PDGFRA; PDGFRB; PDPK1; PFTAIRE2; PHKG1; PHKG2; PIK3C2B; PIK3C2G; PIK3CA; PIK3CB; PIK3CD; PIK3CG.
What all share (conditions): concentration: 1 μM, replicates: in singlicate; n = 1
The next experiment concerns T1, PCTK1.
T1 construct: gene CDK16

A further experiment relates to T2, PCTK2.
T2 construct: gene CDK17

A further experiment has as its system T3, PCTK3.
T3 construct: gene CDK18

The test system of another experiment is T4, PFTK1.
T4 construct: gene CDK14
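Note: KINOMEscan kinase panel screen.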

Regarding `COC(=O)c1cccc(NC(=O)NC2CCN(c3ccnc(Nc4ccc(F)cc4)n3)C2)c1` (centres unmarked) [GSK1379725], the “%Inh” value in the experiment with PAK3 is 0%; with PAK4 it was 0%; in the experiment with PAK6, 0%; in the experiment with PAK7 it was 0%; with PCTK1, 10%; with PCTK2, 0%. For the same compound, the “%Inh” value is 12% with PCTK3; 0% with PDGFRA; 36% with PDGFRB; 0% with PDPK1; 5% with PFTAIRE2; 16% in the experiment on PFTK1. Further, the “%Inh” value in the experiment with PHKG1, in the experiment with PHKG2, in the experiment with PIK3C2B, with PIK3C2G, in the experiment with PIK3CA and with PIK3CB was 0% throughout. Besides, the “%Inh” value in the experiment with PIK3CD and in the experiment with PIK3CG was 0% in each case.
As to `Cc1ccc(NC(=O)c2ccc(Cl)cc2)cc1-c1ccc(C(=O)Nc2ccncc2)cc1` [GSK1398467], the “%Inh” value was 19% in the experiment on PAK3; 0% in the experiment on PAK4; 0% with PAK6; 65% in the experiment on PAK7; 0% with PCTK1; 0% in the experiment on PCTK2. For the same compound, the “%Inh” value was determined as 0% in the experiment on PCTK3; 66% with PDGFRA; 100% with PDGFRB; 0% with PDPK1; 0% in the experiment on PFTAIRE2; 0% in the experiment on PFTK1. The “%Inh” value was 0% in the experiment on PHKG1; 16% with PHKG2; 0% with PIK3C2B; 0% with PIK3C2G; 0% in the experiment on PIK3CA; 0% in the experiment on PIK3CB. Moreover, the “%Inh” value with PIK3CD and with PIK3CG was 0% each time.
For the compound `CCCCc1nn2ncccc2c1-c1ccnc(NC2CC2)n1` [GW684374], the “%Inh” value with PAK3 was 0%; with PAK4, 0%; in the experiment on PAK6 it was 0%; in the experiment on PAK7, 0%; with PCTK1 it was 7%; in the experiment with PCTK2, 0%. Further, the “%Inh” value stood at 15% with PCTK3; 0% with PDGFRA; 68% in the experiment with PDGFRB; 0% in the experiment with PDPK1; 13% in the experiment with PFTAIRE2; 18% in the experiment on PFTK1. The “%Inh” value with PHKG1, with PHKG2, with PIK3C2B, in the experiment on PIK3C2G, in the experiment with PIK3CA and in the experiment on PIK3CB was 0% throughout. The “%Inh” value in the experiment on PIK3CD and in the experiment with PIK3CG was 0% each time.
As for `Cc1ccc(-c2nc(Nc3ccncc3)c3ccccc3n2)s1` [GSK189015], the “%Inh” value in the experiment with PAK3 amounted to 6%; with PAK4, 4%; with PAK6, 8%; with PAK7 it was 0%; in the experiment with PCTK1, 7%; in the experiment with PCTK2 it was 0%. In addition, the “%Inh” value was 30% in the experiment with PCTK3; 0% with PDGFRA; 22% in the experiment on PDGFRB; 26% in the experiment on PDPK1; 22% in the experiment on PFTAIRE2; 28% in the experiment with PFTK1. Also, the “%Inh” value stood at 9% in the experiment on PHKG1; 0% in the experiment with PHKG2; 0% in the experiment on PIK3C2B; 0% in the experiment with PIK3C2G; 0% in the experiment on PIK3CA; 0% in the experiment with PIK3CB. Moreover, the “%Inh” value in the experiment with PIK3CD and in the experiment on PIK3CG was 0% throughout.
Consider `COc1ccc(CSc2nnc(-c3ccc4c(c3)CCO4)o2)cc1`, for which the “%Inh” value was 0% with PAK3; 0% in the experiment on PAK4; 0% in the experiment on PAK6; 0% in the experiment with PAK7; 0% in the experiment with PCTK1; 5% in the experiment on PCTK2. For the same compound, the “%Inh” value with PCTK3, in the experiment with PDGFRA, in the experiment on PDGFRB, in the experiment on PDPK1, in the experiment with PFTAIRE2 and in the experiment with PFTK1 was 0% throughout. Further, the “%Inh” value stood at 0% in the experiment with PHKG1; 25% in the experiment with PHKG2; 0% in the experiment on PIK3C2B; 0% with PIK3C2G; 0% in the experiment with PIK3CA; 0% in the experiment with PIK3CB. For the same compound, the “%Inh” value with PIK3CD and in the experiment with PIK3CG was 0% throughout.
Regarding `Cc1c(Cn2c3ccccc3n3c(=O)cc(N4CCOCC4)nc23)cccc1C(F)(F)F` [GSK2306394], the “%Inh” value was 23% in the experiment on PAK3; 0% in the experiment on PAK4; 0% in the experiment on PAK6; 0% in the experiment on PAK7; 0% in the experiment on PCTK1; 0% with PCTK2. In addition, the “%Inh” value is recorded as 5% in the experiment with PCTK3; 11% with PDGFRA; 25% in the experiment with PDGFRB; 0% with PDPK1; 14% in the experiment on PFTAIRE2; 21% with PFTK1. The “%Inh” value with PHKG1 was 12%; in the experiment on PHKG2, 18%; in the experiment with PIK3C2B, 9%; in the experiment with PIK3C2G, 3%; in the experiment on PIK3CA, 1%; in the experiment with PIK3CB, 98.4%. Besides, the entries for the “%Inh” value with PIK3CD and with PIK3CG were 52% and 0%, respectively.
`COc1ccc2cc(-c3nc(-c4ccccc4C(C)C)[nH]c3-c3ccncc3)ccc2c1` [SB-660566]: the “%Inh” value was found to be 30% with PAK3; 0% in the experiment on PAK4; 0% in the experiment with PAK6; 0% in the experiment on PAK7; 51% in the experiment with PCTK1; 0% in the experiment on PCTK2. For the same compound, the “%Inh” value in the experiment with PCTK3 was 2%; in the experiment with PDGFRA, 0%; in the experiment with PDGFRB, 7%; with PDPK1, 0%; with PFTAIRE2, 12%; in the experiment on PFTK1 it was 17%. Further, the “%Inh” value with PHKG1, in the experiment with PHKG2, in the experiment with PIK3C2B, with PIK3C2G, with PIK3CA and in the experiment on PIK3CB was 0% each time. Also, the “%Inh” value in the experiment with PIK3CD and in the experiment with PIK3CG was 0% each time.
In the case of `Cc1ccc(NC(=O)Nc2ccccc2F)cc1-c1ccc(C(=O)Nc2ccncc2)cc1` [GSK1398477], the “%Inh” value stood at 27% in the experiment on PAK3; 0% with PAK4; 5% in the experiment with PAK6; 11% with PAK7; 4% in the experiment on PCTK1; 12% with PCTK2. Moreover, the “%Inh” value in the experiment on PCTK3 came out at 46%; in the experiment with PDGFRA, 50%; in the experiment with PDGFRB, 100%; in the experiment with PDPK1, 19%; with PFTAIRE2 it was 28%; in the experiment on PFTK1, 25%. Further, the “%Inh” value in the experiment on PHKG1 turned out to be 23%; in the experiment with PHKG2, 4%; in the experiment on PIK3C2B, 0%; in the experiment with PIK3C2G, 0%; with PIK3CA, 0%; in the experiment with PIK3CB, 0%. For the same compound, the “%Inh” value with PIK3CD and in the experiment on PIK3CG was 0% throughout.
As for `CSc1ccc(-c2nc3n(c2-c2ccncc2)CCC3)cc1` [SKF-105561], the “%Inh” value is 0% with PAK3; 0% in the experiment on PAK4; 0% with PAK6; 0% with PAK7; 3% in the experiment on PCTK1; 5% in the experiment on PCTK2. The “%Inh” value in the experiment with PCTK3 was determined as 0%; in the experiment with PDGFRA, 28%; in the experiment with PDGFRB, 0%; in the experiment with PDPK1 it was 0%; in the experiment with PFTAIRE2 it was 1%; in the experiment on PFTK1, 2%. Moreover, the “%Inh” value in the experiment with PHKG1 worked out at 5%; with PHKG2, 0%; with PIK3C2B it was 19%; in the experiment on PIK3C2G it was 21%; in the experiment on PIK3CA, 0%; with PIK3CB it was 0%. Moreover, the “%Inh” value is reported as 0% in the experiment with PIK3CD and 23% in the experiment on PIK3CG.
For `CNc1nc(-c2ccc3c(N)n[nH]c3c2)cc(N2C[C@@H](C(=O)Nc3ccccc3)CC[C@H]2C)n1` [GSK2298859], the “%Inh” value stood at 0% with PAK3; 0% with PAK4; 2% with PAK6; 20% in the experiment on PAK7; 2% in the experiment with PCTK1; 0% in the experiment on PCTK2. The “%Inh” value is reported as 9% with PCTK3; 0% in the experiment on PDGFRA; 10% in the experiment with PDGFRB; 83% in the experiment with PDPK1; 3% in the experiment on PFTAIRE2; 17% with PFTK1. The “%Inh” value in the experiment with PHKG1 amounted to 0%; with PHKG2, 15%; in the experiment on PIK3C2B, 0%; in the experiment with PIK3C2G it was 0%; with PIK3CA, 0%; in the experiment with PIK3CB, 0%. Moreover, the “%Inh” value in the experiment with PIK3CD and with PIK3CG was 0% throughout.
